Assay outcomes as filed in PubChem.
FMDV inh – blocks foot and mouth disease virus. FMDV antiviral cell-based qHTS. Potency, µM (titrated, usually from 57.9 µM), inactives show top-dose activity change, negative = inhibition, usual class: inhibitors. 410,000 compounds, 1.2% hits. AID 1159524; calls by dose curve; tested in HEK293T cells; note: read-out not given here; potency is the fitted concentration of half-maximal effect; nearly all actives have a fitted effect of over 45% in size
HCV inhibitor – blocks hepatitis C virus; Huh7.5.1 HCVcc-Cre infection, luciferase reporter, 44 h; Potency, µM (highest dose often 41.8 µM), for inactives: at the top dose activity change, negative = inhibition, usual class: inhibitors; 340,000 compounds, 3.4% hits; AID 651820; active = well fitted inhibition curve with a large enough effect; inconclusive = small, poorly fitted or top-dose-only effect, or another doubt; inactive = no such curve, though single readings can be large or run the other way; note: potency is the fitted concentration of half-maximal effect
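Compounds are dispensed onto cells plated 4 h earlier at 1,000 per well, with HCVcc-Cre virus (about 0.5 moi) added next. Following 44 h of culture, luminescent signal is measured for 15 sec after 15 min with substrate at room temperature.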
Lassa entry inh – Lassa virus entry inhibition; Lassa virus pseudotype entry inhibition, cell reporter; Potency, µM (doses to about 37.9 µM), for the others: at the top dose activity change, negative = inhibition, usual class: inhibitors; 300,000 compounds, 1.2% hits; calls by dose curve; tested in HEK293 cells; note: potency is the fitted concentration of half-maximal effect; nearly all actives have a fitted effect of over 50% in size
HCMV antiviral – inhibitors of human cytomegalovirus. HFF cells, HCMV-luciferase reporter, 72 h; hits give low values. activity change, negative = inhibition, % at 57.5 µM. AID 1259415. 410,000 compounds, 4.5% hits; in the data active = activity change below about -60%; inconclusive = no clear call, values can overlap the other calls; inactive = above about -39%
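After 16 h attachment at 37C, HFF cells received test compound and HCMV-luciferase (1 PFU/cell); reporter luminescence read 72 h later, data normalized against buffer-only and known inhibitor Salinomycin.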
MARV entry inh – inhibitors of Marburg virus binding or cell entry; Marburg virus pseudotyped entry inhibition, cell reporter; Potency, µM (highest dose often 37.8 µM), for the others: at the top dose activity change, negative = inhibition, hits mostly inhibitors; 300,000 compounds, 1.8% hits; AID 540276; calls by dose curve; tested in HEK293 cells; note: potency is the fitted concentration of half-maximal effect
Active calls of the source: *; [ ] = remark or other dose. This is a sample that favours compounds with a hit; in the whole collection about 7.9% have one here. % is set by controls: 0 for no effect and ±100 for the full control effect.

CCCn1c2ccccc2c2nnc(SC(CC)C(=O)Nc3sc4c(c3C#N)CCCC4)nc21 (configuration not stated) was read as FMDV inh -10.1%, HCV inhibitor -12.2%, Lassa entry inh -0.4%, HCMV antiviral 29.1 and MARV entry inh inconclusive.
CNc1nc(SCc2ccccc2Cl)nc2c1CCCC2 was read as FMDV inh -28.6%, HCV inhibitor 7.08µM*, Lassa entry inh inconclusive, HCMV antiviral -39.9 and MARV entry inh -22.1%.
Screening CCC(=O)N[C@@H]1c2ccccc2C2(CCN(Cc3[nH]c4c(Cl)cccc4c3C)CC2)[C@H]1OC returned FMDV inh -12.6%.
`COc1cc(NC(=O)c2ccc(S(=O)(=O)N(C)c3ccccc3)cc2)cc(OC)c1` gave FMDV inh -10.8%, HCV inhibitor 11.2µM* and HCMV antiviral -78.9*.
Screening COC(=O)C1=C(C)N(Cc2ccccc2)C(=NCCc2c[nH]c3ccccc23)NC1c1cccc(F)c1 (configuration not stated) returned Lassa entry inh inconclusive and MARV entry inh -16.8%[14.2 µM].
O=C(/C=C/c1ccc(Cl)c([N+](=O)[O-])c1)Nc1ccc(N2CCCC2)c(Cl)c1 was read as FMDV inh -18.5%, HCV inhibitor -16.7%, Lassa entry inh -1.8%, HCMV antiviral -67.5* and MARV entry inh inconclusive.
For CC(C)(C)OC(=O)N1CCC(c2c(C(=O)NCCN3CCC(Cc4ccccc4)CC3)cnn2-c2ccc(F)cc2)CC1 the results were FMDV inh -11.9%, Lassa entry inh inconclusive and HCMV antiviral -106.3*.
CNC[C@@H]1Oc2cc(Br)ccc2S(=O)(=O)N([C@@H](C)CO)C[C@@H]1C was read as FMDV inh 0.0% and HCMV antiviral 8.2.
For Cn1c(SCC(=O)N2CCN(S(=O)(=O)c3ccccc3)CC2)nc2ccccc21 the results were FMDV inh -16.6%, HCV inhibitor -14.4%, Lassa entry inh -4.6%, HCMV antiviral -1.0 and MARV entry inh -1.4%.
Screening CCOc1ccc(C(=O)C2CCN(C(=O)c3ccc([N+](=O)[O-])cc3)CC2)cc1 returned FMDV inh inconclusive, HCV inhibitor 10µM* and HCMV antiviral inconclusive.
`O=C(c1ccco1)N1CCN(C(=O)c2ccc(-c3cccc(C(F)(F)F)c3)o2)CC1` gave FMDV inh -16.0%, HCV inhibitor -19.1%, Lassa entry inh 5.01µM*, HCMV antiviral -23.0 and MARV entry inh inconclusive.
`COc1cc2nc(N3CCCN(C)CC3)nc(NC3CCN(Cc4ccccc4)CC3)c2cc1OC` gave Lassa entry inh 1.83µM* and MARV entry inh inconclusive.
For COCC(=O)Nc1cc(C(=O)N2CC3CCC2C3)c2c(c1)nc(-c1ccncc1)n2C (configuration not stated) the results were FMDV inh -2.7%.
COc1cccc(Cn2cnc3c(NS(=O)(=O)c4ccc(Cl)cc4Cl)c(C)c(C)cc32)c1 was read as FMDV inh inconclusive, HCV inhibitor inconclusive, Lassa entry inh 1.6%, HCMV antiviral -16.5 and MARV entry inh inconclusive.
Screening COc1cc(/C=C/C(=O)OCC(=O)N2c3ccccc3NC(=O)C2(C)C)cc(OC)c1OC returned FMDV inh 28.2µM*, HCV inhibitor inconclusive and HCMV antiviral -3.3.
For Cn1c2ccccc2c(=O)c2ccc(NCCc3cccs3)cc21 the results were FMDV inh 1.7%, HCV inhibitor 11.2µM* and HCMV antiviral 196.4.
Screening O=C(NCCN1CCN(c2ccccc2)CC1)Nc1cccc(Br)c1 returned FMDV inh -18.2%, HCV inhibitor 14.1µM*, Lassa entry inh 7.9%[46.1 µM], HCMV antiviral 5.4 and MARV entry inh -27.6%[46.1 µM].
Screening CCCNC(=O)C1(C)CCN(C(=O)c2ccc3snnc3c2)C1 (configuration not stated) returned FMDV inh -5.3% and HCMV antiviral 1.0.
